# Screening data deposited in PubChem BioAssay by National Center for Advancing Translational Sciences (NCATS).
# The list is not random: actives were taken first. Their share in the collection is about 12%.
# TDP1 block – inhibitors of human tyrosyl-DNA phosphodiesterase TDP1. Q9NUW8. recombinant TDP1, AlphaScreen DNA substrate cleavage. Potency, µM (doses to about 130 µM), for the others: at the highest dose activity change, negative = inhibition, most hits filed as inhibitors. 350,000 tested, 0.28% active. AID 485290; further: on the % scale 0 is the no-effect control and ±100 the full control effect; nearly all actives have a fitted effect of over 40% in size
#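 Recombinant human Tdp1 (E. coli-expressed, 1 nM final) preincubated with compounds 15 min at room temperature, then 5'-biotin/3'-phosphotyrosine-FITC DNA substrate (15 nM final) added for 5 min. AlphaScreen beads (10 ug/ml final) added 10 min; cleavage lowers signal.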
# HP1b chromo inh – HP1-beta chromodomain-methylated histone interaction inhibition. P83916. AlphaScreen HP1-beta / biotin-H3K9me3 peptide binding. Potency, µM (series often up to 114 µM), without a hit: at the top dose activity change, negative = inhibition, usual class: inhibitors. 390,000 tested, 0.56% active. AID 540317; further: nearly all actives have a fitted effect of over 70% in size
#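 Compound inhibition of the preformed complex between 50 nM HP1-beta and 50 nM biotinylated H3K9me3 peptide was read by AlphaScreen. Buffer was PBS pH 7.4 with 0.01% Tween-20. Incubations ran 30 min at room temperature, with 10 ug/mL donor/acceptor beads.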
# G9a inh – blocks human histone lysine methyltransferase G9a; AID 504332; Q96KQ7; Potency, µM (highest dose often 102 µM), for inactives: at the highest dose activity, negative = inhibition, actives largely listed as inhibitors; G9a H3K9 monomethylation, AlphaScreen, 2 h; 350,000 tested, 8.8% active; further: on the % scale 0 is the no-effect control and ±100 the full control effect; nearly all actives have a fitted effect of over 75% in size
#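 Methyltransferase reactions run at room temperature for 2 h (20 nM enzyme, 500 nM biotin-H3K9 peptide, 20 uM SAM) after a 15 min compound preincubation; product detected by AlphaScreen beads and anti-H3K9me1 antibody.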
# Sfp inh – Sfp phosphopantetheinyl transferase inhibition. Q9F4F7. Biochemical Sfp PPTase activity, qHTS. Potency, µM, for inactives: largest response in the series, negative = inhibition, usual class: inhibitors. 310,000 tested, 3.5% active. AID 1490;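 further: the enzyme is Sfp with the accession as filed and its product quenches rhodamine fluorescence; 0% = enzyme reaction without inhibitor and -100% = no enzyme wells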
#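 Buffer: 50 mM Hepes-Na pH 7.6, 10 mM MgCl2, 0.01% Nonidet P-40, 0.01% BSA. Enzyme 15 nM, pre-exposed to compound 15 min; substrates then added and fluorescence change tracked over 30 min.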
# JMJD2A Tudor – blocks the human JMJD2A Tudor domain. O75164. AlphaScreen JMJD2A-Tudor / H3K4me3 peptide binding. Potency, µM (series often up to 114 µM), for the others: top-dose activity change, negative = inhibition, usual class: inhibitors. 390,000 tested, 4.4% active; further: on the % scale 0 is the no-effect control and ±100 the full control effect; nearly all actives have a fitted effect of over 50% in size
# BAZ2B inh – inhibitors of human BAZ2B bromodomain; AlphaScreen BAZ2B-H3K14Ac peptide displacement; 360,000 tested, 4.4% active; Potency, µM (titrated, usually from 114 µM), for inactives: at the highest dose activity change, negative = inhibition, usual class: inhibitors; Q9UIF8; further: on the % scale 0 is the no-effect control and ±100 the full control effect; nearly all actives have a fitted effect of over 60% in size
#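 Multi-concentration screen (max 110 uM) measuring displacement of acetylated histone H3 peptide from BAZ2B by AlphaScreen, using 50 nM protein, 50 nM peptide and 10 ug/mL streptavidin donor plus Ni-chelate acceptor beads.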
# * marks the source's active call; other numbers are inactive results; ? = inconclusive; . = not tested or not shown; [ ] = another dose, or the depositor's remark. The call rests on the fitted dose curve; in most records, active means well fitted curve in the direction sought with a large enough effect; inconclusive means small, poorly fitted or top-dose-only effect, or another doubt; inactive means no such curve, though single readings can be large; an effect the other way counts as inactive or inconclusive. Potency means the concentration at half of the fitted maximal effect.
SMILES,TDP1 block,HP1b chromo inh,G9a inh,Sfp inh,JMJD2A Tudor,BAZ2B inh
Cc1ccccc1C(=O)N/N=C/c1ccccn1,6%,5%,-3%,71µM*,?,4%
C/C=C/c1ccc(OCCCCN2CCN(CC)CC2)c(OC)c1,-5%,?,.,?,20µM*,25µM*
Cc1ccccc1-c1cncnc1N1CCN(C)CC1,.,.,0%[0.501 µM],12%,.,.
COc1ccc(NC(=O)C(=O)Nc2ccc3nc4n(c(=O)c3c2)CCCCC4)c(OC)c1,3%,41%,2%[59 µM],.,-8%,-1%
O=C1/C(=C/c2cccnc2)SC(=S)N1CC1CCCO1 (centres undefined),1%,-16%,-20%,2%,-35%,-35%
O=S(=O)(NCCCN1CCOCC1)c1ccc2ccccc2c1,0%,24%,.,-9%,-1%,-7%
CCOC(=O)C1CCN(C(c2ccccn2)c2c(C)[nH]c3ccccc23)CC1 (centres undefined),5%,?,1.4µM*,?,?,-12%
OCCN1CCN(c2cc(-c3ccccc3)c3ccccc3n2)CC1,-3%,?,?,-23%,0.79µM*,40µM*
CCOC(=O)c1ccc2c(c1)C1C=CCC1C(C(=O)O)N2 (centres undefined),0%,.,3.2µM*,?,.,6.3µM*
Cc1ccc(Cl)cc1NC(=O)C1CC(=O)Nc2ncnn21 (centres undefined),2%,46%,50µM*,7%,-4%[11.4 µM],-22%
CCCCc1nc2c(c3c1C[C@H](C)OC3)CN(C(=O)N[C@@H](C)c1ccccc1)CC2,15%[12.3 µM],.,.,-12%,.,.
CCOC(=O)c1cnc(N2CCN(C(=O)OCC)CC2)[nH]c1=O,5%,33%,?,-2%,-13%,3%
CCOC(=O)C1CCN(C(=O)COC(=O)C23CC4CC(CC(C4)C2)C3)CC1,-1%,37%,.,.,-12%,.
COC(=O)CCNC(=O)Cc1ccc(S(=O)(=O)N2CCCCC2)s1,2%,-3%,50µM*,.,-26%,-2%
COc1ccc(-c2noc(CSc3nnc(C)n3-c3ccc(F)cc3)n2)cc1,0%,23%,-26%[59 µM],.,-11%,-10%
COc1ccccc1OCC(=O)NNC(=O)CSC(=S)N1CCCC1,-4%,29%,26%[12.7 µM],.,-17%,4%
CN(C)S(=O)(=O)c1ccc(C(=O)OCC(=O)NCc2ccco2)cc1,60µM*,20%,50µM*,-4%,-10%[11.4 µM],50µM*
O=C(N/N=C/c1ccc2c(c1)OCO2)c1ccc(Br)o1,-3%,-8%,?,-27%,?,79µM*
CC(OCC(O)CN(C)Cc1nc2ccccc2c(=O)[nH]1)c1ccc(Cl)cc1 (centres undefined),7%,27%,9%,-48%,-16%,22%
Cc1ccc(S(=O)(=O)N2CCN(S(=O)(=O)c3c(C)n[nH]c3C)CC2)cc1C,-4%,31%,31%[12.7 µM],.,-3%,5%
Cc1noc(C)c1-c1csc(N2CCC(C(N)=O)CC2)n1,2%,36%,6%[12.7 µM],.,?,-1%
CCN(CC)C(=O)c1cccc2nc3ccccc3nc12,3%,-7%,0%,15%,79µM*,-2%
COc1ccccc1N1CCN(S(=O)(=O)CCNC(=O)c2ccc(Br)o2)CC1,6%,48%,-8%,16%,11%,-16%
Nc1ccc(Cc2ccc(N)c(O)c2)cc1O,-1%,?,50µM*,-1%,40µM*,?
